# Bioassay records as filed in PubChem.
# This is a sample that favours compounds with a hit; in the whole collection about 3% have one here.
# PAFAH1B3 inh: inhibitors of human PAFAH1B3 | Q15102 | recombinant PAFAH1B3, FP-rhodamine probe, fluorescence polarization | inhibition, % at 3.39 µM | 0.28% of 340,000 active | AID 492972;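 active = inhibition above the screen-wide average of all tested compounds plus 3 SD, cut at about 25% in these data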;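 note: 0% = enzyme with DMSO only and 100% = wells lacking PAFAH1B3 protein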
# PAFAH1B2 FP inh: inhibitors of human PAFAH1B2 | P68402 | recombinant PAFAH1B2, FP-rhodamine activity probe, fluorescence polarization | inhibition, % at 3.39 µM | 1.2% of 340,000 active;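 active = inhibition above the mean of all tested compounds plus 3 SD, cut at about 24% in these data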;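 note: 0% = enzyme with DMSO and 100% = wells lacking PAFAH1B2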
# pPAFAH inh: pPAFAH (human) enzyme inhibition; Q13093; recombinant pPAFAH, FP-rhodamine probe fluorescence polarization; inhibition, % at 3.39 µM; 1.5% of 330,000 active; AID 463082;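 active = inhibition above the mean inhibition across the screen plus 3 SD, cut at about 25% in these data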;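 note: inhibitors block binding of the rhodamine activity-based probe so polarization drops; 0% = enzyme with DMSO and 100% = wells lacking pPAFAH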
# Target sequence (Q13093 whole entry, looked up): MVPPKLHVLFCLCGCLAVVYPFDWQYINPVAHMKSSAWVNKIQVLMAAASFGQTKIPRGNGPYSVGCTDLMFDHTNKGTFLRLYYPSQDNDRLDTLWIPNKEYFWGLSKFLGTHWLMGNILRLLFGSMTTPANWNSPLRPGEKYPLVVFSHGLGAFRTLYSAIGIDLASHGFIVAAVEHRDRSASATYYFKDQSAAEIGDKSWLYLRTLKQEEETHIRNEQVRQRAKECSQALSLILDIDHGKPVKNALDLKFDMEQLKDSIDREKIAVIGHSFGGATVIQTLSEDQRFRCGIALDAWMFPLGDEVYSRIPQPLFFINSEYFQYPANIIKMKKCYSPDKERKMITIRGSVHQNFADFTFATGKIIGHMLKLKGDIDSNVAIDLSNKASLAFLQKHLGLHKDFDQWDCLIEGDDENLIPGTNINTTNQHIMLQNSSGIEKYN
# PP5 primary: PP5 (human) phosphatase inhibition; P53041; purified PP5c, OMFP substrate fluorescence; inhibition, % at 6.7 µM; 0.18% of 320,000 active; AID 1987;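 active = inhibition above the campaign's mean inhibition across all tested compounds plus 3 SD, cut at about 9.5% in these data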;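 note: 0% = DMSO only and 100% = 100 µM cantharidin control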
# Fh CTSL1 inh: blocks F. hepatica cathepsin L1 in PFM18AAP counter-screen; recombinant F. hepatica cathepsin L1, Z-Leu-Arg-MCA fluorescence; AID 1906; inhibition, % at 5.96 µM; 0.49% of 300,000 active;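 active = inhibition above the mean of all tested compounds plus 3 SD, set per screening campaign, cut at about 17% in these data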;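 note: 0% = plate median of test compound wells and 100% = 1 µM Z-Phe-Ala-diazomethylketone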
# PAFAH2 inh: inhibitors of human PAFAH2. Q99487. recombinant PAFAH2, FP-rhodamine activity probe, fluorescence polarization. inhibition, % at 3.39 µM. 0.99% of 340,000 active. AID 492956;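 active = inhibition above the mean over all tested compounds plus 3 SD, cut at about 30% in these data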;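 note: inhibitors block probe labeling of enzyme so polarization drops; 0% = enzyme with DMSO and 100% = wells lacking PAFAH2 protein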
# * hit, by the source's call; . = no result given.
SMILES,PAFAH1B3 inh,PAFAH1B2 FP inh,pPAFAH inh,PP5 primary,Fh CTSL1 inh,PAFAH2 inh
Cc1ccc(/C=N/Nc2ccc(C(=O)O)cc2)o1,6,-1,0,1,2,0
Oc1ccc(Cc2ccc(Cl)cc2)c(O)c1,6,72*,-5,3,1,0
CCN(C(=O)CSc1nnc(-c2ccc3c(c2)OCO3)o1)C1CCS(=O)(=O)C1 (configuration not stated),7,32*,3,0,.,-1
CN(c1cccc(NC(=O)CCSc2ccccc2)c1)S(C)(=O)=O,2,8,9,1,-10,8
O=C(NCC1CCCO1)c1cc(-c2ccc(F)cc2)no1 (configuration not stated),3,2,2,0,2,-17
COc1cc2cc3c(N)c(C(=O)NCc4ccco4)sc3nc2cc1OC,9,-2,24,3,3,0
O=C1Nc2ccccc2N2CCCC12 (configuration not stated),.,.,0,0,71*,.
Cc1ccccc1NS(=O)(=O)c1ccc(C(=O)N2CCC2)cc1,-5,-2,23,2,19*,0
O=C(CCc1ccccc1)NNC(=O)c1ccncc1,5,6,3,.,.,2
CC1CC1C(=O)OCC(=O)NC(=O)c1ccc(C(C)(C)C)cc1 (configuration not stated),9,3,2,.,.,3
C#CCN1C(=O)S/C(=C\c2ccc(-c3ccc(C(=O)O)cc3C)o2)C1=O,3,5,31*,1,-2,6
Cc1cc(C)cc(NS(=O)(=O)c2ccc(NC(=O)c3ccccc3C(=O)O)cc2)c1,.,.,9,-1,11,.
C/C(=N\OC(=O)c1ccc(Cl)c(Cl)c1)c1sc(C)nc1C,6,0,34*,1,0,5
CC(C)NC(=O)c1ccc2c(c1)N(Cc1ccccc1)C(=O)C(C)(C)O2,3,1,.,.,.,2
COc1ccc(C2=NS(=O)(=O)N(C)C(C(=O)Nc3ccc(C(C)=O)cc3)=C2)cc1OC,5,2,8,2,-1,-7
O=C(COC(=O)c1ccc([N+](=O)[O-])s1)Nc1ccccc1,34*,10,15,1,74*,81*
CCC1CN(C(=O)NCc2ccc(C)cc2)c2cc(C)ccc2O1 (configuration not stated),6,-5,.,.,.,-4
O=C(O)c1cccc(S(=O)(=O)Nc2cc(Cl)ccc2Cl)c1,8,24*,6,0,2,1
Cc1ccc(NS(=O)(=O)c2ccc(C(=O)NCc3cccnc3)cc2)cc1,-2,-3,27*,-3,2,2
O=C(C=Cc1ccccc1)c1cc(Br)ccc1O,4,4,.,.,.,-3
COc1ccc(Br)c(C(=O)NCC2CCCCC2)c1,4,11,1,0,2,0
O=C(CSc1nnc(NC(=O)C2CC2)s1)Nc1ccc(F)cc1F,-7,-1,5,0,2,-1
O=[N+]([O-])c1cc(-c2cnc3ccccc3n2)ccc1Oc1ccc(F)cc1,6,58*,11,-1,3,-12
CC(=O)N(CN1C(=O)c2ccccc2C1=O)c1cccc(C)c1,2,3,6,-6,-1,-7
O=C(COC(=O)c1cccs1)Nc1ccc(S(=O)(=O)N2CCOCC2)cc1,9,11,0,2,-3,-6
O=c1[nH][nH]c2c(N=Cc3ccccc3O)ccc(F)c12,61*,40*,.,.,.,62*
S=c1[nH]nc(CSCc2ccccc2Cl)n1-c1ccccc1,-1,6,27*,0,0,-2
O=C(N/N=C/c1ccc(-c2ccccc2[N+](=O)[O-])o1)c1cccnc1,16,11,11,-1,2,10
CCOC(=O)Cn1c(=O)oc2cc(S(=O)(=O)NCCc3ccc(C)cc3)ccc21,7,4,29*,2,-1,-8
